We go through 40 compounds from the supplement of paper PMC10981050.

The experiment has as its system OCI-AML2. Description: cell viability relative to vehicle control; higher = less cytotoxic. Conditions: 10 µM; SRSF2 genotype: wt/wt. The gist of the method: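 CRISPR-edited SRSF2 P95 mutant and isogenic wild-type clones of four leukaemia lines were screened against Selleck bioactive, kinase and epigenetic probe libraries, with identity-inconsistent compounds removed. Compounds were acoustically dispensed into 384-well plates at a single 10 µM dose, with 2000 cells in 50 µL medium per well. After 48 h, supernatant was removed and CellTiter-Glo luminescence was read. Viability was expressed as percent of the on-plate DMSO vehicle control, analysed in Genedata Screener.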
As to `COc1ccc2cc(C(=O)O)ccc2c1` [6-Methoxy-2-naphthoic acid], the cell viability stood at 92.4%.
To `OC[C@H]1O[C@H](OCC2O[C@@H](O)[C@H](O)[C@@H](O)[C@@H]2O)[C@H](O)[C@@H](O)[C@H]1O` (stereo not given in full) [Melibiose] belongs 103%.
As for `CNC(=O)c1ccc(-c2cnc3ncc(Cc4ccc5ncccc5c4)n3n2)cc1F`, the cell viability amounted to 110%.
Take `Nc1cc(C(Cl)=C(Cl)Cl)c(S(N)(=O)=O)cc1S(N)(=O)=O` [Clorsulon]: the cell viability stood at 112%.
As to `C[C@H](CCC(=O)O)[C@H]1CC[C@H]2[C@@H]3C[C@H](O)[C@@H]4C[C@H](O)CC[C@]4(C)[C@H]3CC[C@]12C` [Hyodeoxycholic acid (HDCA)], the cell viability worked out at 97.4%.
To `COc1ccc(C[C@@H]2c3cc(Oc4cc(C[C@@H]5c6cc(OC)c(OC)cc6CCN5C)ccc4O)c(OC)cc3CCN2C)cc1` [Neferine] belongs 102%.
To `CN1CC(O)c2cc(N=NC(N)=O)c(O)cc21` (stereo not given) [Carbazochrome] belongs 95.4%; to `COc1ccccc1N1CCN(CCN(C(=O)C2CCCCC2)c2ccccn2)CC1`, 66.3%.
The value for `CCCCCCCCCC[C@H](C(=O)O)[C@]1(C(=O)O)CCC(=O)O1` [Spiculisporic Acid] was 103%.
Regarding `COc1ncnc(NS(=O)(=O)c2ccc(N)cc2)c1OC` [Sulfadoxine (Sulphadoxine)], the cell viability was 96.3%.
To `OCCc1ccc(O)c(O)c1` [Hydroxytyrosol] belongs 106%; to `CNc1ccc([N+](=O)[O-])c(Nc2ccc3[nH]ncc3c2)n1`, 26.6%.
To `Cc1cc2c(F)c(Oc3ncnn4cc(OC[C@@H](C)O)c(C)c34)ccc2[nH]1` belongs 86.6%; to `Cc1nc(-c2ccc(OCC(C)C)c(C#N)c2)sc1C(=O)O` [Febuxostat (Uloric)], 123%.
As for `COc1ccc(C(=O)CC(=O)c2ccc(C(C)(C)C)cc2)cc1` [Avobenzone (Parsol 1789)], the cell viability worked out at 76.8%.
To `Nc1ccc(Cl)cc1C(=O)C(F)(F)F` [4-Chloro-2-(trifluoroacetyl)aniline hydrochl] belongs 115%; to `NC(=O)OCC(COC(N)=O)c1ccccc1` [Felbamate], 113%.
`O=C1CCC(N2C(=O)c3ccccc3C2=O)C(=O)N1` (stereo not given) [Thalidomide]: the cell viability came out at 91.4%.
The value for `C[C@@]1(CO)C[C@@H](O)C[C@@]2(C)[C@@H]3CC[C@](C)([C@@H](O)CO)C=C3CC[C@H]12` [Kirenol] was 101%; that for `CCC[C@H](NC(=O)/C(C#N)=C/c1cccc(Br)n1)c1ccccc1` [Degrasyn (WP1130)] was 0.8%.
The value for `O=C(Nc1ccccc1)N1CCN(c2nc(-c3ccccc3)ns2)CC1` was 70.3%; that for `CCCCCCCCCC=O` [Decyl aldehyde] was 111%.
The value for `CC1(C)CCC2(C(=O)O)CCC3=C(C(CCl)CC4C3(C)CCC3C4(C)CC(O)C(O)C3(C)C(=O)O)C2C1` (stereo not given) [Senegenin] was 113%; that for `CS(=O)(=O)Nc1cc2occ(NC=O)c(=O)c2cc1Oc1ccccc1` [Iguratimod] was 123%; that for `OC[C@H]1O[C@@H](Oc2cc(O)cc(/C=C/c3ccc(O[C@@H]4O[C@H](CO)[C@@H](O)[C@H](O)[C@H]4O)cc3O)c2)[C@H](O)[C@@H](O)[C@@H]1O` [Mulberroside A] was 105%.
As for `Cc1ccc(Sc2ccccc2N2CCNCC2)c(C)c1`, the cell viability was determined as 0.89%.
`Cc1cc(C(O)=C2C(=O)C(=O)N(CCCN3CCOCC3)C2c2ccncc2)ccc1OCc1ccccc1` (stereo not given): the cell viability came to 94.2%.
The value for `CCCCCCNC(=O)n1cc(F)c(=O)[nH]c1=O` [Carmofur] was 58.3%; that for `COC(=O)C1=CO[C@@H](O[C@@H]2O[C@H](CO)[C@@H](O)[C@H](O)[C@H]2O)[C@@H]2[C@H](C)O[C@@H](O)C[C@H]12` [Morroniside] was 106%.
Turning to `Cn1cc(C2=C(c3cccc(N)c3)C(=O)NC2=O)c2ccccc21`, the cell viability was 101%.
The value for `COCC[n+]1c2c(n(Cc3cnccn3)c1C)C(=O)c1ccccc1C2=O` [YM155 (Sepantronium Bromide)] was 0.36%; that for `CCOCc1nc2c(N)nc3ccccc3c2n1CC(C)(C)O` [Resiquimod] was 98.8%; that for `Cn1sc(=O)n(Cc2ccccc2)c1=O` was 0.09%.
To `O=C(CCCCCN1C(=O)c2cccc3cccc(c23)C1=O)NO` [Scriptaid] belongs 0.98%; to `O=C(O)CNC(=O)c1ccccc1` [Hippuric acid], 101%.
The value for `Cn1cc(-c2ccc3nnc(Sc4ccc5ncccc5c4)n3n2)cn1` was 94.3%.
For the compound `CS(=O)(=O)c1ccc(-c2cnc(NCc3ccco3)n3cnnc23)cc1`, the cell viability is 110%.
To `Nc1ccc(Oc2ccc(-c3ccc(Oc4ccc(N)cc4)cc3)cc2)cc1` [4,4prime-Bis(4-aminophenoxy)biphenyl] belongs 112%.
As for `CCCCCOC(=O)Nc1nc(=O)n([C@@H]2O[C@H](C)[C@@H](O)[C@H]2O)cc1F` [Capecitabine (Xeloda)], the cell viability was determined as 99.2%.
With `C=CC(=O)Nc1cc(Nc2nccc(-n3cc(CN(C)C)c(-c4ccccc4)n3)n2)c(OC)cc1N1CCOCC1`, the cell viability came out at 63.3%.
